This is a sample that favours compounds with a hit; in the whole collection about 1.6% have one here.
KCNQ2 inh: blocks the rat KCNQ2 potassium channel; AID 2156; CHO-K1 KCNQ2, FluxOR thallium flux, 20 min; active compounds read low; B-score at 10 µM; 310,000 compounds, 1.1% hits;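 active = fluorescence ratio B-score at most minus 3 library SDs, with starting brightness B-score within 2 library SDs, cut at about -5.5 in these data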
KCNQ2 enhance: potentiators of rat KCNQ2 potassium channel; AID 2239; 310,000 compounds, 0.54% hits; B-score at 10 µM; O88943; CHO-K1 KCNQ2, FluxOR thallium flux fluorescence; active compounds read high;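 active = fluorescence ratio B-score at least 3 SD of library B-scores, with initial fluorescence B-score within 3 of them, cut at about 5.3 in these data; same plate scores as AID 2156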;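 note: B-score of peak minus minimum over baseline fluorescence ratio after K+ and Tl+ stimulus; positive B-score means potentiation of KCNQ2 with more thallium influx and brighter signal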
KCNQ2 inh conf: rat KCNQ2 channel inhibition, confirmatory screen; shares compounds with KCNQ2 inh; KCNQ2-expressing cells, thallium flux; active compounds read low; activity change, negative = inhibition, % at 10 µM; 1,000 compounds, 57% hits; AID 493025;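 note: 0% = vehicle wells and values are ratio percent relative to vehicle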
KCNQ1 spec: human KCNQ1 activity in KCNQ2 inhibitor specificity screen; shares compounds with KCNQ2 inh; KCNQ1-expressing cells, FluxOR thallium flux fluorescence; active compounds read low; activity change, negative = inhibition, % at 10 µM; 1,000 compounds, 15% hits; AID 493026;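 active = activity change at least 3 SD of negative controls below their mean in both duplicate wells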;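 note: CHO cells stably transfected with KCNQ1 and depolarized by potassium stimulus; peak minus minimum fluorescence over baseline after thallium addition; 0% = vehicle negative control and -100% = blank without thallium stimulus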
CHO parental ctr: activity in parental CHO cells lacking KCNQ2; shares compounds with KCNQ2 inh; activity change, % at 10 µM; 1,000 compounds, 14% hits; AID 493029; thallium flux counter-screen; active compounds read low;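 note: 0% = vehicle negative controls with stimulus buffer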
KCNQ2 inh confirm: rat KCNQ2 inhibition confirmed by electrophysiology; shares compounds with KCNQ2 inh; KCNQ2-expressing cells, automated patch clamp current; calls only at 10 µM; 550 compounds, 49% hits; AID 588531
Kir21 confirm: confirmation of mouse Kir2.1 potassium channel inhibitors | shares compounds with KCNQ2 enhance | Kir2.1-expressing cells, FluxOR thallium flux fluorescence; active compounds read low | Tl flux remaining, % of negative control (active compounds read low), % at 10 µM | 2,300 compounds, 41% hits;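 active = Primary-screen hit whose thallium flux fell at least 3 control SD below untreated wells in both duplicates, with normal baseline fluorescence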;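 note: 0% = blank wells without stimulus and 100% = stimulated no-compound controls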
HEK293 Tl flux: counter-screen for Kir2.1 inhibitors: effect in parental HEK293 cells. shares compounds with KCNQ2 enhance. FluxOR thallium flux fluorescence; 0% = unstimulated blank wells. FluxOR signal as % of negative control (100 = no effect), % at 10 µM. 2,300 compounds, 19% hits. AID 2105;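 active = dye signal at least 3 control SD above or below untreated wells in both duplicates, raw fluorescence within 3, either direction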;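 note: percent is based on the flux ratio of peak minus minimum fluorescence over baseline F0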
Active calls of the source: *; i = inactive; nt = no result shown; + = active, no number. Unless noted, the rule behind the calls is not given here.

SMILES	KCNQ2 inh	KCNQ2 enhance	others
CC1CCC(C(C)C)C(OC(=O)Cn2c(COc3ccccc3)[n+](C)c3ccccc32)C1 (centres undefined)	-9.99*	-9.99	KCNQ2 inh conf=-55.0%*;KCNQ1 spec=-52.5%*;CHO parental ctr=-50.5%*;KCNQ2 inh confirm=i;Kir21 confirm=18.0%*;HEK293 Tl flux=i
Cc1cc(C=O)c(C)n1C(C)C	i	nt
Nc1ccccc1-[n+]1c(-c2ccccc2)cc(-c2ccccc2)cc1-c1ccccc1	-6.47*	-6.47
CN1CC(C(=O)c2ccccc2)C(c2ccccc2)C1 (centres undefined)	i	1.25
O=C1NC(=O)C(=Cc2coc3ccc(O)cc3c2=O)C(=O)N1	-5.81*	-5.81
O=C(COc1ccc(Br)cc1)N1CCN(C2CCCC2)CC1	i	nt
CC(C)(C)N1Cc2ccccc2C1=N	i	0.6
O=C(Nc1ccc(Cl)cc1)O/N=C(\c1ccccc1)c1ccccn1	-7.65*	-7.65	KCNQ2 inh conf=i;KCNQ1 spec=i;CHO parental ctr=i
CC1Oc2cc3c(-c4c(O)cc(O)c5c(O)c6c(cc45)OC(C)C(C)C6=O)c(O)cc(O)c3c(O)c2C(=O)C1C (centres undefined)	i	nt
CCOP(=O)(OCC)C(NC(=O)c1cccc(C)c1)C(Cl)(Cl)Cl (centres undefined)	i	0.7
CN1CSC(=S)N(C)C1	i	1.41
CN1C(=O)C(=Cc2coc3ccccc3c2=O)C(=O)N(C)C1=O	i	nt
CSc1ccc(CN2CCN(C(=O)Cc3ccccc3)CC2)cc1	i	0.4
CON(C)C(=O)Nc1ccc(Cl)cc1	i	nt
O=P(Nc1ccccc1)(Nc1ccccc1)Oc1ccccc1	i	nt
Fc1cccc(CCNCc2ccccn2)c1	i	0.37
CN1CCN2c3ccc(N)cc3CC3(C(=O)NC(=O)NC3=O)C2C1 (centres undefined)	i	nt
O=C(O)c1ccc(-[n+]2c(-c3ccccc3)cc(-c3ccccc3)cc2-c2ccccc2)cc1	i	1.95
CN(C)C(=O)O/N=C(\N)COc1ccc(C(C)(C)C)cc1	i	1.38
C=CC[N+]1(C)C2CCC1CC(O)C2 (centres undefined)	i	nt
COc1cccc(C(=O)C2CN(C)CC2c2ccc(Cl)cc2)c1 (centres undefined)	i	nt	Kir21 confirm=37.5%*;HEK293 Tl flux=i
COc1ccc(CCNCc2c(OC)ccc3ccccc23)cc1	i	nt	Kir21 confirm=28.5%*;HEK293 Tl flux=i
COc1cccc2c1O[C@H]1C(=O)CC[C@H]3CN(C)CCC231 (some centres undefined)	i	nt
CN1CCCN(C(=O)COc2ccccc2Br)CC1	i	1.76
CN1CC(C(=O)c2ccc([N+](=O)[O-])cc2)C(c2ccc(Cl)cc2)C1 (centres undefined)	i	nt
SMILES	KCNQ2 inh	KCNQ2 enhance	others
COc1ccc(OC)c(NP(=O)(Oc2ccc(Cl)cc2)Oc2ccc(Cl)cc2)c1	-6.14*	-6.14
O=C1Nc2ccc(Br)cc2C(c2ccc(Cl)cc2)=NC1O (centres undefined)	i	2.2
O=P(Nc1ccccc1)(Oc1ccccc1)Oc1ccccc1	i	0.72
CCCCCCCSc1cc(OC)c(CCN(C)C)cc1OC	-7.74*	-7.74	KCNQ2 inh conf=-34.0%*;KCNQ1 spec=-37.5%*;CHO parental ctr=-27.5%*;KCNQ2 inh confirm=i;Kir21 confirm=19.0%*;HEK293 Tl flux=i
COc1c2c(cc3c1OCO3)CC[N+](C)=C2	i	0.64
COc1ccc(-c2cc(-c3ccccc3)[n+](C)c(-c3ccccc3)c2)cc1	i	nt
COC1=CCC2([N+](=O)[O-])CN(C)CC1([N+](=O)[O-])C2 (centres undefined)	i	0.77
COc1ccc(NC(c2ccccc2F)P(=O)(Oc2ccccc2)Oc2ccccc2)cc1 (centres undefined)	i	nt
CN1C(=O)C(Cc2ccc3c(c2)OCO3)C(=O)N(C)C1=O	i	1.2
COc1ccc(-[n+]2c(-c3ccccc3)cc(-c3ccc(C)cc3)cc2-c2ccccc2)cc1	-10.1*	-10.1	KCNQ2 inh conf=-26.0%*;KCNQ1 spec=i;CHO parental ctr=i;KCNQ2 inh confirm=+;Kir21 confirm=14.0%*;HEK293 Tl flux=i
Cc1ccc(OCC(=O)N2CCN(C3CCC(c4ccccc4)CC3)CC2)cc1 (centres undefined)	-6.25*	-6.25
c1ccc2c(CN3CCCCC3)c[nH]c2c1	i	nt
CC(C)N1CCC2(CC1)NC(CO)(CO)CO2	i	0.41
COc1ccc(OC)c(NP(=O)(Oc2ccccc2)Oc2ccccc2)c1	i	0.02
CC(=O)N1N=C2C3CCN(CC3)C2C1c1ccc(Br)cc1 (centres undefined)	i	nt
O=P(Nc1ccccc1)(Nc1ccccc1)Oc1cccc(Cl)c1	-7.71*	-7.71	KCNQ2 inh conf=i;KCNQ1 spec=i;CHO parental ctr=i
O=C1C2CCCC1C(N1CCCC1)CC2 (centres undefined)	i	1.29
COc1cccc(OP(=O)(Nc2ccccc2)Oc2cccc(OC)c2)c1	-7.07*	-7.07
O=C(CF)NC(NC(=S)Nc1ccccc1O)C(Cl)(Cl)Cl (centres undefined)	i	nt
O=C(COc1ccc(Br)cc1)N1CCN(Cc2c[nH]c3ccccc23)CC1	-5.82*	-5.82
Oc1ccccc1-[n+]1c(-c2ccccc2)cc(-c2ccccc2)cc1-c1ccccc1	-7.58*	-7.58	KCNQ2 inh conf=-16.5%*;KCNQ1 spec=i;CHO parental ctr=i;KCNQ2 inh confirm=i;Kir21 confirm=44.5%*;HEK293 Tl flux=i
CC(C)N1OC2CC1c1nc3ccccc3n1C2 (centres undefined)	i	1.82
Cc1cccc(C(=O)NC(Oc2ccccc2)C(Cl)(Cl)Cl)c1 (centres undefined)	-5.67*	-5.67
COc1ccc(CCNCc2ccccc2)cc1	i	1.26
COc1ccccc1/C=C1/C(=N/O)C2CCN1CC2	i	0.25
SMILES	KCNQ2 inh	KCNQ2 enhance	others
c1ccc2c(c1)Sc1ccccc1N2CC1CN2CCC1CC2 (centres undefined)	i	0.05
CN1C(=O)NC(=O)/C(=C\C=C\c2ccccc2[N+](=O)[O-])C1=O	i	nt
Cc1ccccc1N1CCN(C2CCCN(C(=O)COc3ccccc3)C2)CC1 (centres undefined)	i	nt
COc1ccc(NC(c2ccccc2)P(=O)(Oc2ccccc2)Oc2ccccc2)cc1 (centres undefined)	-6.98*	-6.98	KCNQ2 inh conf=-31.0%*;KCNQ1 spec=i;CHO parental ctr=i;KCNQ2 inh confirm=+
Cc1ccc(-c2cc(-c3ccccc3)cc(-c3ccccc3)[n+]2-c2ccc(C(=O)O)cc2)cc1	i	nt
CN1CC(C(=O)c2cccc(C(F)(F)F)c2)C(c2ccc(Cl)cc2)C1 (centres undefined)	i	nt	Kir21 confirm=41.5%*;HEK293 Tl flux=59.0%*
O=C(c1cccc([N+](=O)[O-])c1)C12CN3CN(CN(C3)C1)C2	i	nt
